Measured values published in PubChem BioAssay (Tox21).
Unmarked numbers belong to inactive results. Inconclusive results are not listed. Where a call stands in place of a potency, no number is given. The source made the active and inactive calls. Unless noted, calls follow the shape of the dose curve; as a rule, active = well fitted curve in the direction sought with a large enough effect in the repeat runs; inconclusive = weak or mixed curves; inactive = no such curve, though single readings can be large; an effect the other way counts as inactive or inconclusive.

Legend:
[1] = qHTS assay to identify small molecule agonists of the estrogen receptor alpha (ER-alpha) signaling pathway in the presence of an antagonist - cell viability counter screen (AID 1259386);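 also: series mostly up to about 92 µM; cells exposed to compounds for 22 h at 37 °C before the viability read; nearly all actives have a fitted effect of over 30% in size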
How it was run: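 Cells are starved of estrogens for 5 days in charcoal-stripped serum, seeded for 24hr and co-treated with ICI-182,780 (10.0nM final) and test compounds. After 22hr at 37C, viability is read as CellTiter-Fluor fluorescence.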

[2] = target: Progesterone receptor (Homo sapiens) (UniProt P06401); experiment: qHTS assay to identify small molecule agonists of the progesterone receptor (PR) signaling pathway (AID 1346784; calls by dose curve; also: nearly all actives have a fitted effect of over 30% in size)
Sequence of Progesterone receptor (Homo sapiens) (P06401 whole entry, looked up): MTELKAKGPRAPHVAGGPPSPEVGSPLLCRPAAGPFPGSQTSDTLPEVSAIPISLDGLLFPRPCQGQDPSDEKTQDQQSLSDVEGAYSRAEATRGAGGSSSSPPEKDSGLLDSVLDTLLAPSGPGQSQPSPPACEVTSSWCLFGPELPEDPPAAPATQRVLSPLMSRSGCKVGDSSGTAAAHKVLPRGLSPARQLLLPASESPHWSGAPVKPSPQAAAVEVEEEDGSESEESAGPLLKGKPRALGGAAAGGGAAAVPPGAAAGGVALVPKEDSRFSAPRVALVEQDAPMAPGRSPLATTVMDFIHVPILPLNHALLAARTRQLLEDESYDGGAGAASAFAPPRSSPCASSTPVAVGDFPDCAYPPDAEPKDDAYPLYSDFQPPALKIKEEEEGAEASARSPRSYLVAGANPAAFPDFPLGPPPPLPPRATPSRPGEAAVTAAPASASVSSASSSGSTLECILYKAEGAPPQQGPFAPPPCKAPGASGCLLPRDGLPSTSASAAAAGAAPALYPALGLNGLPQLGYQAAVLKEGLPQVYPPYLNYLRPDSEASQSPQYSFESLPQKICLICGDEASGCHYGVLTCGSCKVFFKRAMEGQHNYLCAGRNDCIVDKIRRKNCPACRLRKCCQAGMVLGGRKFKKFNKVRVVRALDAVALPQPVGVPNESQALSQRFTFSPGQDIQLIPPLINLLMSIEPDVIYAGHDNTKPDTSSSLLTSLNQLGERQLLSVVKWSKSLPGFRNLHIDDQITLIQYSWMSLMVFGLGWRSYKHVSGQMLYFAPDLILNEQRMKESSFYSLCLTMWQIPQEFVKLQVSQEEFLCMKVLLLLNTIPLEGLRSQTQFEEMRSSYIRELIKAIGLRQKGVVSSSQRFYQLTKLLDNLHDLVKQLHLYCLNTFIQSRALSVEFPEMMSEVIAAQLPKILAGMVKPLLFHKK
How it was run: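 Seed PR-UAS-bla HEK 293T cells (2% charcoal-stripped FBS), incubate 6 hr at 37C; add compounds in DMSO, 16 hr at 37C; add LiveBLAzer B/G substrate, 2 hr RT; read fluorescence intensity.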

[3] = target: Progesterone receptor (Homo sapiens) (UniProt P06401); experiment: qHTS assay to identify small molecule antagonists of the progesterone receptor (PR) signaling pathway (AID 1346795; active = well fitted inhibition curve with a large enough effect in the signal ratio in the repeat runs, not every such curve was filed as active; the % refers to the signal ratio; also: potency is read from the fitted curve at half-maximal effect)
How it was run: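 Screening used a GripTite HEK293T line with PR-responsive UAS-beta-lactamase. Cells were challenged with compound in the presence of 1 nM R5020 final for 16 hr at 37C; B/G FRET substrate, 2 hr room temperature, fluorescence.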

[4] = qHTS assay to identify small molecule antagonists of the progesterone receptor (PR) signaling pathway - cell viability counter screen (AID 1346798); also: series mostly up to about 92 µM; nearly all actives have a fitted effect of over 50% in size
How it was run: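 Measures cytotoxicity in parallel with the PR antagonist reporter read: HEK293T PR-UAS-bla cells get compound and R5020 for 16 hr, and remaining viable cells are quantified by CellTiter-Glo luminescence.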

[5] = qHTS assay to identify small molecule agonists of the progesterone receptor (PR) signaling pathway - cell viability counter screen (AID 1346799; calls by dose curve; also: nearly all actives have a fitted effect of over 45% in size)
How it was run: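 Using the same plates as the PR reporter screen, HEK293T PR-UAS-bla cells received compounds for 16 hr at 37C and were then lysed with CellTiter-Glo; luminescence was read 30 min later at room temperature.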

[6] = qHTS assay to identify small molecule antagonists of the TGF-beta/Smad signaling pathway - cell viability counter screen (AID 1346824); also: nearly all actives have a fitted effect of over 50% in size
How it was run: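 SBE-bla HEK 293T cells were plated overnight at 37 C, then given compounds in DMSO plus TGF-beta1 (added as 0.25 ng/mL solution) for 5 hr. After the bla read, CellTiter-Glo was added to the same wells and luminescence read after 30 min at room temperature.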

[7] = qHTS assay to identify small molecule agonists of the TGF-beta/Smad signaling pathway - cell viability counter screen (AID 1346829); also: top concentration of the series differs between compounds; nearly all actives have a fitted effect of over 45% in size
How it was run: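 Compound-treated SBE-bla HEK 293T cells (5 hr, 37 C) were assessed for viability with CellTiter-Glo in parallel with the reporter read.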

[8] = qHTS assay to identify small molecule agonists of the TGF-beta/Smad signaling pathway (AID 1346859; active = well fitted activation curve with a large enough effect in the signal ratio in the repeat runs, not every such curve was filed as active; the % refers to the signal ratio; also: series mostly up to about 77 µM)
How it was run: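 Beta-lactamase reporter activity downstream of Smad binding elements was measured in stably transfected HEK 293T cells; compounds were incubated for 5 hr, substrate for 2 hr at room temperature.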

[9] = Human pregnane X receptor (PXR) small molecule agonists, qHTS cell viability counter screen (AID 1346977); also: nearly all actives have a fitted effect of over 50% in size
How it was run: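 After a 5hr pre-incubation, PXR-Luc HepG2 cells received compounds plus positive control in DMSO and were kept 24hr at 37C. Cell viability was quantified by fluorescence from CellTiter-Fluor added for the final hour.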

[10] = Caspase-3/7 induction in CHO-K1 cells by small molecules, qHTS cell viability counter screen (AID 1346979); also: nearly all actives have a fitted effect of over 35% in size
How it was run: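 Multiplexed with Caspase-Glo 3/7 in CHO-K1 cells, this counter screen added CellTiter-Fluor after 16hr of compound exposure and recorded fluorescence 1hr later.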

[11] = Caspase-3/7 induction in CHO-K1 cells by small molecules, qHTS assay (AID 1346980); also: nearly all actives have a fitted effect of over 15% in size
How it was run: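 Wild-type cells were seeded at 1,500 per well and settled 5 hr at 37 C, 5% CO2, then exposed to DMSO-dissolved compounds for 17 hr. Caspase-Glo 3/7 reagent was added, and luminescence was read after 30min at room temperature.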

[12] = Caspase-3/7 induction in HepG2 cells by small molecules, qHTS cell viability counter screen (AID 1346981); also: series mostly up to about 92 µM; nearly all actives have a fitted effect of over 30% in size
How it was run: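 Steps: seed 2,000 HepG2 cells per well; incubate 5 hr at 37 C; pin-add compounds in DMSO; incubate 16 hr; add CellTiter-Fluor; after 1 hr at 37 C and 5% CO2, read fluorescence.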

[13] = target: Thyrotropin-releasing hormone receptor (Homo sapiens) (UniProt P34981); experiment: qHTS assay to identify small molecule antagonists of the thyrotropin-releasing hormone receptor (TRHR) signaling pathway (AID 1346877; active = well fitted inhibition curve with a large enough effect in the repeat runs, not every such curve was filed as active; also: series mostly up to about 51 µM)
Sequence of Thyrotropin-releasing hormone receptor (Homo sapiens) (P34981 whole entry, looked up): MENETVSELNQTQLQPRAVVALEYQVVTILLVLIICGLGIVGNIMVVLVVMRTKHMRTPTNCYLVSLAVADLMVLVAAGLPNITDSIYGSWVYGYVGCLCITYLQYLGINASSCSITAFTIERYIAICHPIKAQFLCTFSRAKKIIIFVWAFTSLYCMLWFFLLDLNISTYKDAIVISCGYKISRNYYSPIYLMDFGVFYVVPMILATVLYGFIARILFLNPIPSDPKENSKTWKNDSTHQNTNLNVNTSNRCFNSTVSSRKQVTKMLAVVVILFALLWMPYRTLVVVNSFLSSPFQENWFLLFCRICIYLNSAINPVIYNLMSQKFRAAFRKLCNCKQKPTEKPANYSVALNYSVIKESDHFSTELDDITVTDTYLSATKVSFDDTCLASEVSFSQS
How it was run: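 Cells (TRHR-HEK293) are plated and kept 18 h at 37 °C/5% CO2. A calcium-sensitive dye is added for 2 h, compound follows for 5 min at room temperature, and TRH is then given at 1 nM final.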

[14] = target: Nuclear receptor subfamily 1 group I member 2 (Homo sapiens) (UniProt O75469); experiment: Human pregnane X receptor (PXR) small molecule agonists, qHTS assay (AID 1346982); also: nearly all actives have a fitted effect of over 35% in size; also: potency is read from the fitted curve at half-maximal effect
Sequence of Nuclear receptor subfamily 1 group I member 2 (Homo sapiens) (O75469 whole entry, looked up): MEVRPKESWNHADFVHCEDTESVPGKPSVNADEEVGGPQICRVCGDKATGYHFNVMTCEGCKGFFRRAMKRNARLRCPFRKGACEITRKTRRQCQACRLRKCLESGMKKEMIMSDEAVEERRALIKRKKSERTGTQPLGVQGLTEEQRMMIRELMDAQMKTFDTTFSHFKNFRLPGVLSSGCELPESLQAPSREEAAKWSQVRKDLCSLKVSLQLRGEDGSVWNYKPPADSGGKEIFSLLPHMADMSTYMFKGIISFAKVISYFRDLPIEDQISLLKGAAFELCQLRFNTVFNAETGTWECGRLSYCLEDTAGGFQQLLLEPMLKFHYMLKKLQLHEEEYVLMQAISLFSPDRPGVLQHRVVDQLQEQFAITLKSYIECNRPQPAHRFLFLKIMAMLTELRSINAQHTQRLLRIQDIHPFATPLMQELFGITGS
How it was run: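 Agonist mode qHTS: PXR-Luc HepG2 cells plated 5 hr before DMSO-dissolved compounds were pinned in, cultured 24 hr at 37 C, 5% CO2; ONE-Glo luminescence readout.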

[15] = target: Cytochrome P450 2D6 (Homo sapiens) (UniProt P10635); experiment: Cytochrome P450 Family 2 Subfamily D Member 6 (CYP2D6) small molecule antagonists: luciferase reporter qHTS assay (AID 1671196); also: series mostly up to about 120 µM; nearly all actives have a fitted effect of over 50% in size
Sequence of Cytochrome P450 2D6 (Homo sapiens) (P10635 whole entry, looked up): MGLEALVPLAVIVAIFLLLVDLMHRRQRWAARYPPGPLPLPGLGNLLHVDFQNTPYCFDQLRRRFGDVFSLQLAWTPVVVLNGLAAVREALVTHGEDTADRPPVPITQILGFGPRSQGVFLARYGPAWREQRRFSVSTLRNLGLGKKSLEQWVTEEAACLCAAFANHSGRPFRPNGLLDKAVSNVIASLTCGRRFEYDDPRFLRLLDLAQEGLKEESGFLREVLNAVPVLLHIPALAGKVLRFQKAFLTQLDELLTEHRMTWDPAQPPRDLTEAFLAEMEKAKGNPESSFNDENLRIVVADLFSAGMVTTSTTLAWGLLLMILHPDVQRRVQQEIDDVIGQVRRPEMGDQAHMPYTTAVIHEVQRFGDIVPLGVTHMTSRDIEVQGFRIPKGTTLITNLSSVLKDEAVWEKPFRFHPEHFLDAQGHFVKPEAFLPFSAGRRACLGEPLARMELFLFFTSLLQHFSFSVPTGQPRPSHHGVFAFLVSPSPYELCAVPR
How it was run: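 P450-Glo format: CYP2D6 converts a proluciferin substrate to luciferin in an NADPH-driven reaction lasting 1 h at room temperature. Light output, proportional to CYP2D6 activity, reflects interference by test chemicals.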

[16] = target: Thyrotropin-releasing hormone receptor (Homo sapiens) (UniProt P34981); experiment: qHTS assay to identify small molecule agonists of the thyrotropin-releasing hormone receptor (TRHR) signaling pathway (AID 1346891; calls by dose curve;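 also: HEK293 cells expressing TRHR with calcium dye readout; series mostly up to about 58 µM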)
How it was run: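 Overnight-plated (18 h, 37 °C, 5% CO2) TRHR-Hek293 cells; 2 h calcium dye at 37 °C; compound in DMSO; 3-min kinetic fluorescence read.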

[17] = Caspase-3/7 induction in HepG2 cells by small molecules, qHTS assay (AID 1346978); also: nearly all actives have a fitted effect of over 15% in size
How it was run: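 Wild-type HepG2 cells (2,000/well) were settled 5 h at 37 C, 5% CO2, then exposed to compounds in DMSO for 17 h. Caspase-3/7 activity was read by luminescence 30 min after adding Caspase-Glo 3/7 reagent at room temperature.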

[18] = target: Nuclear receptor subfamily 1 group I member 2 (Rattus norvegicus) (UniProt Q9R1A7); experiment: Rat pregnane X receptor (rPXR) activation by small molecules, qHTS assay (AID 1346983); conditions: rPXR luciferase reporter cells, One-Glo luminescence, 24 h; max activation: hits give high values; also: potency is read from the fitted curve at half-maximal effect; nearly all actives have a fitted effect of over 20% in size
Sequence of Nuclear receptor subfamily 1 group I member 2 (Rattus norvegicus) (Q9R1A7 whole entry, looked up): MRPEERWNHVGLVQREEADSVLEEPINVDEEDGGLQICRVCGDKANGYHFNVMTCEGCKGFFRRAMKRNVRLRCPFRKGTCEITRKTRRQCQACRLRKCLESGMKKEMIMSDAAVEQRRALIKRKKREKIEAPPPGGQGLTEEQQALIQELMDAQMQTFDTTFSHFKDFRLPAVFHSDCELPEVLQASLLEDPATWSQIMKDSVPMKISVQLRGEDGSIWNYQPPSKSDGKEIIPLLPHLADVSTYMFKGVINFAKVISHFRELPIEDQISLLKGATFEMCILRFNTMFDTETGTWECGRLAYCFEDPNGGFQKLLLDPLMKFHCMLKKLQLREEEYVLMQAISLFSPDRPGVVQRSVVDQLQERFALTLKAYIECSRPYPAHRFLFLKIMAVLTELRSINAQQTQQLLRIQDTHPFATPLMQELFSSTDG
How it was run: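 Cell-based rPXR luciferase reporter assay, 2,000 cells per well, rested 5hr at 37 C before compound addition in DMSO, then 24 hr at 37 C. One-Glo reagent was added and luminescence read after 30 min at room temperature.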

[19] = target: Nuclear receptor subfamily 1 group I member 2 (Homo sapiens) (UniProt O75469); experiment: Human pregnane X receptor (PXR) activation by small molecules, qHTS assay (AID 1346985); also: potency is read from the fitted curve at half-maximal effect; nearly all actives have a fitted effect of over 40% in size
How it was run: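 DPX-2 cells (HepG2 co-transfected with a PXR response element and a CYP3A4-promoter luciferase construct) were seeded at 2,000 per well, rested 5 hr at 37C, then exposed to DMSO-dissolved compounds for 24 hr. Activation was read as luciferase luminescence.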

Structure (SMILES)	Potency [1]	Potency [2]	Potency [3]	Potency [4]	Potency [5]	outcome [6]	outcome [7]	outcome [8]	Potency [9]	Potency [10]	outcome [11]	Potency [12]	outcome [13]	Potency [14]	Potency [15]	Potency [16]	Potency [17]	Potency [18]	Potency [19]
CN1CCCN=C1/C=C/c1cccs1	inactive	inactive	inactive	inactive	inactive	inactive	inactive	inactive	inactive	inactive	inactive	inactive	–	–	–	–	–	–	–
C=CC(=C)CCCC(C)(C)OC(C)=O	inactive	inactive	inactive	inactive	inactive	inactive	inactive	–	inactive	inactive	–	–	inactive	inactive	inactive	–	–	–	–
C[Si]1(C)O[Si](C)(C)O[Si](C)(C)O1	inactive	inactive	inactive	inactive	inactive	–	–	inactive	inactive	inactive	inactive	inactive	inactive	inactive	inactive	inactive	inactive	–	–
C/C=C(\C)C(=O)OCCC(C)CCC=C(C)C (centres undefined)	inactive	inactive	inactive	inactive	inactive	inactive	inactive	inactive	inactive	inactive	–	inactive	–	–	inactive	–	inactive	–	–
OCC1CC=CCC1 (centres undefined)	inactive	inactive	inactive	inactive	inactive	inactive	inactive	inactive	inactive	inactive	–	inactive	–	inactive	inactive	–	inactive	–	–
CC(C)CCCC(=O)O	inactive	inactive	inactive	inactive	inactive	inactive	–	inactive	inactive	inactive	inactive	inactive	–	inactive	inactive	–	inactive	–	–
CC(C)(C)C(=O)C(Oc1ccc(Cl)cc1)n1ccnc1 (centres undefined)	inactive	inactive	23.7 µM (active)	inactive	–	inactive	inactive	inactive	inactive	–	inactive	inactive	inactive	23.7 µM (active)	–	inactive	inactive	12.6 µM (active)	15.8 µM (active)
CCCCC(CC)COC(=O)COc1ccc(Cl)cc1C (centres undefined)	inactive	inactive	inactive	inactive	inactive	inactive	inactive	inactive	inactive	inactive	inactive	inactive	–	–	inactive	–	inactive	–	–
C=CCOC(=O)/C=C\C(=O)OCC=C	inactive	inactive	inactive	inactive	inactive	inactive	inactive	–	inactive	inactive	inactive	–	–	inactive	inactive	inactive	inactive	–	–
